# Data as given in the supplement of paper PMC12067093, “Discovery and optimisation of a covalent ligand for TRIM25 and its application to targeted protein ubiquitination” (Chemical Science, 2025).
# About 21,000 targets were measured; listed, in parts, are those with the largest changes and a random draw of the rest.
# Compound: CC1Cc2ccccc2N1C(=O)C1CCCN(C1)C(=O)CCl (mixture of isomers) [TRIM25 ligand 11 (diastereomer mixture)]
# Assay: probe-labelled cysteine peptide fold change vs DMSO (competition) (log2 fold change); higher = less target engagement (more negative = stronger competition)
# Details: THP-1, incubation time: 4 h
# 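Also: competitive chemoproteomic profiling in live THP-1 cells with an iodoacetamide desthiobiotin (IA-DTB) probe, comparing probe-labelled peptide intensities in compound-treated cells against DMSO-treated controls.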
# UniProt Q16637, sequence (Q16637 whole entry, looked up): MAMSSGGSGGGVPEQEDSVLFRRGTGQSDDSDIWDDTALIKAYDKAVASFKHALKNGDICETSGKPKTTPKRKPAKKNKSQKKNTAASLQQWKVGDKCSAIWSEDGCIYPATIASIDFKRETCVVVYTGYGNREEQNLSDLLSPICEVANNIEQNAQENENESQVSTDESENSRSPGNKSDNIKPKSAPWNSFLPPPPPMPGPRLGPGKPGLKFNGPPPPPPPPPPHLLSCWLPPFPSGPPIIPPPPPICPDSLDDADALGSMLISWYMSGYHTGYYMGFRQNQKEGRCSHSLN
# UniProt Q96T51, sequence (Q96T51 whole entry, looked up): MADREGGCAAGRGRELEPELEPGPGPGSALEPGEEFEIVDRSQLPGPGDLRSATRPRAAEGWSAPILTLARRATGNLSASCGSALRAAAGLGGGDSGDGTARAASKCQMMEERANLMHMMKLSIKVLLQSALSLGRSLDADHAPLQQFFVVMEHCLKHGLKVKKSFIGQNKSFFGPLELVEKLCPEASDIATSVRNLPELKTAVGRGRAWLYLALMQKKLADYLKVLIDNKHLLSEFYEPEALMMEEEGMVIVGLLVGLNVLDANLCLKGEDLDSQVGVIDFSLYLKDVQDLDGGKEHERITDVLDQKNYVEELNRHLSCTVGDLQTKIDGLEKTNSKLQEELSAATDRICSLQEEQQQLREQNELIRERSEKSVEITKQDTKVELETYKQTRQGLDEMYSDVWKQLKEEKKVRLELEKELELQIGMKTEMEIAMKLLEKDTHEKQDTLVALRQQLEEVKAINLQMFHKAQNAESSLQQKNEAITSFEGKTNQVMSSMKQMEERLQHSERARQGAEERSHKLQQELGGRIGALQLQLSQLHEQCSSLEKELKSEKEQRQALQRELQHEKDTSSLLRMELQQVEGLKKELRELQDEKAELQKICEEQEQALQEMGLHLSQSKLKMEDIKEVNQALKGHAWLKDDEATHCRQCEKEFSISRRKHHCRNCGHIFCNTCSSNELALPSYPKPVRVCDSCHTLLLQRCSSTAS
# UniProt Q14BN4, sequence (Q14BN4 whole entry, looked up): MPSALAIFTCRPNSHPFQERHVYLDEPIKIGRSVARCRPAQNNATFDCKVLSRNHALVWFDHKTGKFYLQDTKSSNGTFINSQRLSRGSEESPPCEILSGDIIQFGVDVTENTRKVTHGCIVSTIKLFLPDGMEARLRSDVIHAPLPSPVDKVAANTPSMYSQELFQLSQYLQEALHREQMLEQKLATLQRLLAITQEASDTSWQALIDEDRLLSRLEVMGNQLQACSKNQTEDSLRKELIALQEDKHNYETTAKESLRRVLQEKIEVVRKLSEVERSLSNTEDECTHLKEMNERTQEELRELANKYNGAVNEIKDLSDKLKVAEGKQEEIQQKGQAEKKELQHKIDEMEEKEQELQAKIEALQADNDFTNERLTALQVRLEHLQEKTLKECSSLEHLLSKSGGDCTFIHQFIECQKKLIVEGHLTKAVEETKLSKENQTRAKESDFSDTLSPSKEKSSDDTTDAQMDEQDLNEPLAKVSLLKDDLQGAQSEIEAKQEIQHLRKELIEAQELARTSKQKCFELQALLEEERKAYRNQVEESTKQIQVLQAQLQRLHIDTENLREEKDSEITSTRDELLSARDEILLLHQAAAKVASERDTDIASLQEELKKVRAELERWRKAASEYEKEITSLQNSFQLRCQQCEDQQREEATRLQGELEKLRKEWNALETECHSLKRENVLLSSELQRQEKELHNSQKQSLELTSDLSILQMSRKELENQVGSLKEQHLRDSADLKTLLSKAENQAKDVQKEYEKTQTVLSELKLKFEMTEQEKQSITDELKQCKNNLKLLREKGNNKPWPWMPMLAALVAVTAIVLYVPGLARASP
# UniProt Q14683, sequence (Q14683 whole entry, looked up): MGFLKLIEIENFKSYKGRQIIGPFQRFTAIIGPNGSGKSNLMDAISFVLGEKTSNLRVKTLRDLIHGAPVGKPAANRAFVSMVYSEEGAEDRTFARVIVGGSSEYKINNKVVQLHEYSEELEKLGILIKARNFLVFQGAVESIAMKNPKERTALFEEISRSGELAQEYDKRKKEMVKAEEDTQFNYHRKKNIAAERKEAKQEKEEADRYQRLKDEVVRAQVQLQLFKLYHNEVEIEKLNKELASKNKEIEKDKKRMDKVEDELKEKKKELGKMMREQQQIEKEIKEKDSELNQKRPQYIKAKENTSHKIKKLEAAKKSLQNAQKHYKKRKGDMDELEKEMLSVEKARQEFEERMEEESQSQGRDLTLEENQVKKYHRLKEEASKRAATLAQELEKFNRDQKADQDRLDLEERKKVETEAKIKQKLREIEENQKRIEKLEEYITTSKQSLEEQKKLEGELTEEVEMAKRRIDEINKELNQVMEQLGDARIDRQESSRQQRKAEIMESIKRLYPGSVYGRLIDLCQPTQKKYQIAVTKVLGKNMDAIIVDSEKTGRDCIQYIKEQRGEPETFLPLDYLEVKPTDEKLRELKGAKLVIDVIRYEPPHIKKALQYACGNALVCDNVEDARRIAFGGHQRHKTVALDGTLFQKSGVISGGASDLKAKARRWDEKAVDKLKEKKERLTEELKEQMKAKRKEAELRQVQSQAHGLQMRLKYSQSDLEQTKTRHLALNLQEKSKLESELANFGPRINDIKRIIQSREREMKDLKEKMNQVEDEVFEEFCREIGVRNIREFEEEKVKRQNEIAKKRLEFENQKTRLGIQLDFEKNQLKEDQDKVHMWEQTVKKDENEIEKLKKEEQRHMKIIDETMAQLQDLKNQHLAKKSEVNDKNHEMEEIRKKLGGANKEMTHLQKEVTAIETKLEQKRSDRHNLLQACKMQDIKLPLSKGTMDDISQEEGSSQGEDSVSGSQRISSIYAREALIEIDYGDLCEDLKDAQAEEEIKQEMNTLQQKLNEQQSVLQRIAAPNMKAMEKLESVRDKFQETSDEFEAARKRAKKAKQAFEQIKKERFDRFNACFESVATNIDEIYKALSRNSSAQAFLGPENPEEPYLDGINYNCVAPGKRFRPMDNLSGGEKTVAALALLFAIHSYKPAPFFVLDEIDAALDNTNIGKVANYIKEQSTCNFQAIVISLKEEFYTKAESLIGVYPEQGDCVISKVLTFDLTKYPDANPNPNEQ
# UniProt Q68CR1, sequence (Q68CR1 whole entry): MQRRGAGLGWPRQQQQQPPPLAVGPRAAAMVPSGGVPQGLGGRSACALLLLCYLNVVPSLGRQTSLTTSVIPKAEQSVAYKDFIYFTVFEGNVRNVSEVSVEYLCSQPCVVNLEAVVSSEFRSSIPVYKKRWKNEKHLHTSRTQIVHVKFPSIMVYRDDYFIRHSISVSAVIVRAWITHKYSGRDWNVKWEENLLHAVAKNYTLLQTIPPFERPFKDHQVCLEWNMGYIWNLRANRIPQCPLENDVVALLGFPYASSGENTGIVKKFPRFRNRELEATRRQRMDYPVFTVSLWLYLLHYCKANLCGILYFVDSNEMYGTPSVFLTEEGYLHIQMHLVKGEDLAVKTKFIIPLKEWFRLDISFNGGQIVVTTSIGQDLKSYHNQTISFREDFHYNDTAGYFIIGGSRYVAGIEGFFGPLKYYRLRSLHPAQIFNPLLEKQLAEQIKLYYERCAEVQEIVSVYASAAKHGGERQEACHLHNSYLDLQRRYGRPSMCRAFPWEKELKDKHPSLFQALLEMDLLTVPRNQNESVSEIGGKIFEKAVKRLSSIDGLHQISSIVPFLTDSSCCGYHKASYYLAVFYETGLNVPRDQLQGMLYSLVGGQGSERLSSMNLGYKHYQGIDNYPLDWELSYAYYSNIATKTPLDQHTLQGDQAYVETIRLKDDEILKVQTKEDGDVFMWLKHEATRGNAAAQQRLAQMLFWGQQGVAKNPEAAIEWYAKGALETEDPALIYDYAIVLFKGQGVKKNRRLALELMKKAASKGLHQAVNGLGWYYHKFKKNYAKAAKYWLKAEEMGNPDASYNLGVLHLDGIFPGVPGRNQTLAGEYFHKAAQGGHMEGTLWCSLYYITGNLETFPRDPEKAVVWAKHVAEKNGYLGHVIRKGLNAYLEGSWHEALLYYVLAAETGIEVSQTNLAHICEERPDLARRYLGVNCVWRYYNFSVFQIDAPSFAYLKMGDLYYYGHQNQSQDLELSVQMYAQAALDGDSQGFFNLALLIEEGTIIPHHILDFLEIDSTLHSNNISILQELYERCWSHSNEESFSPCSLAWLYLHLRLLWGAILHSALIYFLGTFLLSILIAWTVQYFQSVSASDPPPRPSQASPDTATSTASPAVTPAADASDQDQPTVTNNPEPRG
# UniProt P61619, sequence (P61619 whole entry, looked up): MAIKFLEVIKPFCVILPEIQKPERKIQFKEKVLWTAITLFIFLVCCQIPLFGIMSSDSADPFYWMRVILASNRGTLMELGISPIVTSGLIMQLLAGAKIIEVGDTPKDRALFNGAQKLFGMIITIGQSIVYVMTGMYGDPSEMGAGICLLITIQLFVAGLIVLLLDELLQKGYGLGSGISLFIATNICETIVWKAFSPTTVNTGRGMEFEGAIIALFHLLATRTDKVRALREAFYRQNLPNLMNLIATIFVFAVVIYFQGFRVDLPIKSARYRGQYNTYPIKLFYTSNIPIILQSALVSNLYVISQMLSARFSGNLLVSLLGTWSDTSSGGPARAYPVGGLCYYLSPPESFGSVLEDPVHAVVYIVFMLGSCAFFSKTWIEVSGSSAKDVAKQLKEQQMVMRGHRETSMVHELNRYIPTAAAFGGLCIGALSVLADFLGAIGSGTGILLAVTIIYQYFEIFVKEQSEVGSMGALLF
# UniProt P09234, sequence (P09234 whole entry, looked up): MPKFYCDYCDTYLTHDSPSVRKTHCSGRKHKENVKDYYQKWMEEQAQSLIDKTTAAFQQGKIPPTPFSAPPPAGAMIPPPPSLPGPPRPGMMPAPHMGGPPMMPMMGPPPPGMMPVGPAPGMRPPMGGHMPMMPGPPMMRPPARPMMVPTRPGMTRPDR
# UniProt P62316, sequence (P62316 whole entry, looked up): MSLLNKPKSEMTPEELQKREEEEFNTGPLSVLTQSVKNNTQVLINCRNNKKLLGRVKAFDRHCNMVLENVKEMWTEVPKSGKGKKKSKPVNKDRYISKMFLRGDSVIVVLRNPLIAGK
target,measurement,setting,value
SMG7_Q92540_537_NLSNNCDTGEKPVVTFK (UniProt Q92540),probe-labelled cysteine peptide fold change,10 µM,-0.036
same,probe-labelled cysteine peptide fold change,50 µM,-0.226
SRCAP_Q6ZRS2_1926_IFQLSEAHGALAPVYGTEVLDFCTLPQPVASPIGPR (UniProt Q6ZRS2),probe-labelled cysteine peptide fold change,10 µM,0.683
same,probe-labelled cysteine peptide fold change,50 µM,0.741
SMN2_Q16637_60_NGDICETSGKPK (UniProt Q16637),probe-labelled cysteine peptide fold change,10 µM,-0.146
same,probe-labelled cysteine peptide fold change,50 µM,-0.16
SNRPC_P09234_6_FYCDYCDTYLTHDSPSVR (UniProt P09234),probe-labelled cysteine peptide fold change,10 µM,-0.122
same,probe-labelled cysteine peptide fold change,50 µM,-0.874
SLC2A9_Q9NRM0_36_ALLECDHLR (UniProt Q9NRM0),probe-labelled cysteine peptide fold change,10 µM,-0.0472
same,probe-labelled cysteine peptide fold change,50 µM,-0.18
SLMAP_Q14BN4_120_KVTHGCIVSTIK (UniProt Q14BN4),probe-labelled cysteine peptide fold change,10 µM,-0.0304
same,probe-labelled cysteine peptide fold change,50 µM,0.0755
RUFY1_Q96T51_692_VCDSCHTLLLQR (UniProt Q96T51),probe-labelled cysteine peptide fold change,10 µM,0.114
same,probe-labelled cysteine peptide fold change,50 µM,-0.0564
SMC1A_Q14683_781_MNQVEDEVFEEFCR (UniProt Q14683),probe-labelled cysteine peptide fold change,10 µM,0.0344
same,probe-labelled cysteine peptide fold change,50 µM,0.0302
RPP40_O75818_49_VSFLIPECGILSEELK (UniProt O75818),probe-labelled cysteine peptide fold change,10 µM,0.101
same,probe-labelled cysteine peptide fold change,50 µM,0.161
SEC61A1_P61619_13_FLEVIKPFCVILPEIQKPERK (UniProt P61619),probe-labelled cysteine peptide fold change,10 µM,-0.291
same,probe-labelled cysteine peptide fold change,50 µM,-0.191
SEL1L3_Q68CR1_475_QEACHLHNSYLDLQR (UniProt Q68CR1),probe-labelled cysteine peptide fold change,10 µM,-0.0373
same,probe-labelled cysteine peptide fold change,50 µM,-0.0246
SNRPD2_P62316_63_AFDRHCNMVLENVK (UniProt P62316),probe-labelled cysteine peptide fold change,10 µM,-0.388
same,probe-labelled cysteine peptide fold change,50 µM,-0.34
RRM1_P23921_218_WFTHASPTLFNAGTNRPQLSSCFLLSMKDDSIEGIYDTLK (UniProt P23921),probe-labelled cysteine peptide fold change,10 µM,0.111
same,probe-labelled cysteine peptide fold change,50 µM,0.0345
SPATA5L1_Q9BVQ7_104_LLLVPCPPLRR (UniProt Q9BVQ7),probe-labelled cysteine peptide fold change,10 µM,-0.0644
same,probe-labelled cysteine peptide fold change,50 µM,0.126
